# Assay results published in the supplement of paper PMC8728848.
# The sample as a whole holds a higher share of the strongest signals than the screen did.
# B1: FimD (Bordetella pertussis) (protein)
# chain: MPARVISFCGAALAVWAGLAVQPAMAVDPPVDCGRALGLHFWSSASLISDQTPDGTLIGKPVVGRSLLSKSCKVPDDIKEDLSDNHDGEPVDIVLELGSNYKIRPQSYGHPGIVVDLPFGSTEETGIAIYIDFGSSPMQKVGERQWLYPQKGEVLFDVLTINGDNAEVRYQAIKVGPLKRPRKLVLSQFPNLFTYKWVFMRGTSQERVLAQGTIDTDVATSTIDLKTCRYTSQTVSLPIIQRSALTGVGTTLGMTDFQMPFWCYGWPKVSVYMSATKTQTGVDGVALPATGQAAGMASGVGVQLINGKTQQPVKLGLQGKIALPEAQQTESATFSLPMKAQYYQTSTSTSAGKLSVTYAVTLNYD
# Assays:
# Assay in all cases: glycan array binding signal (z-score within array); higher = stronger binding
# Conditions in all cases: glycan notation: IUPAC condensed, linker removed
# [1] = target: GalNAc(b1-3)Gal
# In short: (§1)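 The binding signal is a Z-score computed within each array. Data were drawn from 3228 arrays in the Consortium for Functional Glycomics database, restricted to those with a known protein sequence. Scores were averaged over arrays of the same protein sequence at different concentrations or buffers, and over linkers, and negative values can be taken as non-binding.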
# [2] = target: GalNAc(b1-3)GalNAc
# In short: as §1
# [3] = target: GalNAc(b1-4)GlcNAc
# In short: as §1
# [4] = target: GlcNAc(a1-4)Gal(b1-4)GlcNAc(b1-3)Gal(b1-4)Glc
# In short: as §1
# [5] = target: GlcNAc(a1-4)Gal(b1-4)GlcNAc(b1-3)Gal(b1-4)GlcNAc(b1-3)Gal(b1-4)GlcNAc
# In short: as §1
# [6] = target: GlcNAc(b1-2)Man(a1-3)[GlcNAc(b1-2)Man(a1-6)]Man(b1-4)GlcNAc(b1-4)GlcNAc
# In short: as §1
# [7] = target: GlcNAc(b1-2)[GlcNAc(b1-6)]Man(a1-6)[GlcNAc(b1-4)][GlcNAc(b1-2)Man(a1-3)]Man(b1-4)GlcNAc(b1-4)GlcNAc
# In short: as §1
# [8] = target: GlcNAc(b1-3)Gal(b1-4)GlcNAc
# In short: as §1
# [9] = target: GlcNAc(b1-3)Gal(b1-4)GlcNAc(b1-3)Gal(b1-4)GlcNAc(b1-3)Gal(b1-4)GlcNAc(b1-2)[GlcNAc(b1-3)Gal(b1-4)GlcNAc(b1-3)Gal(b1-4)GlcNAc(b1-3)Gal(b1-4)GlcNAc(b1-6)]Man(a1-6)[GlcNAc(b1-3)Gal(b1-4)GlcNAc(b1-3)Gal(b1-4)GlcNAc(b1-3)Gal(b1-4)GlcNAc(b1-2)Man(a1-3)]Man(b1-4)GlcNAc(b1-4)[Fuc(a1-6)]GlcNAc
# In short: as §1
# [10] = target: GlcNAc(b1-6)GalNAc
# In short: as §1
# [11] = target: Kdn(a2-3)Gal(b1-4)[Fuc(a1-3)]GlcNAc
# In short: as §1
# [12] = target: Neu5Ac(a2-3)Gal(b1-3)GalNAc
# In short: as §1
# [13] = target: Neu5Ac(a2-3)Gal(b1-3)GlcNAc(b1-2)Man(a1-3)[GlcNAc(b1-4)][Neu5Ac(a2-3)Gal(b1-3)GlcNAc(b1-2)Man(a1-6)]Man(b1-4)GlcNAc(b1-4)GlcNAc
# In short: as §1
# [14] = target: Neu5Ac(a2-3)Gal(b1-3)GlcNAc(b1-3)Gal(b1-4)GlcNAc
# In short: as §1
# [15] = target: Neu5Ac(a2-3)Gal(b1-3)[Fuc(a1-4)]GlcNAc(b1-3)Gal(b1-3)[Fuc(a1-4)]GlcNAc
# In short: as §1
# [16] = target: Neu5Ac(a2-3)Gal(b1-4)GlcNAc(b1-2)Man
# In short: as §1
# [17] = target: Neu5Ac(a2-3)Gal(b1-4)GlcNAc(b1-2)Man(a1-3)[Neu5Ac(a2-6)Gal(b1-4)GlcNAc(b1-2)Man(a1-6)]Man(b1-4)GlcNAc(b1-4)GlcNAc
# In short: as §1
# [18] = target: Neu5Ac(a2-3)Gal(b1-4)GlcNAc(b1-3)Gal(b1-4)GlcNAc(b1-3)Gal(b1-4)GlcNAc
# In short: as §1
# [19] = target: Neu5Ac(a2-3)Gal(b1-4)[Fuc(a1-3)]GlcNAc(b1-3)Gal(b1-4)GlcNAc
# In short: as §1
# [20] = target: Neu5Ac(a2-3)Gal(b1-4)[Fuc(a1-3)]GlcNAc(b1-3)Gal(b1-4)[Fuc(a1-3)]GlcNAc(b1-3)Gal(b1-4)[Fuc(a1-3)]GlcNAc
# In short: as §1
# [21] = target: Neu5Ac(a2-3)[GalNAc(b1-4)]Gal(b1-4)GlcNAc(b1-3)GalNAc
# In short: as §1
# [22] = target: Neu5Ac(a2-6)Gal(b1-4)GlcNAc(b1-2)Man(a1-3)[Neu5Ac(a2-6)Gal(b1-4)GlcNAc(b1-2)Man(a1-6)]Man(b1-4)GlcNAc(b1-4)GlcNAc
# In short: as §1
# [23] = target: Neu5Ac(a2-6)Gal(b1-4)GlcNAc(b1-2)Man(a1-6)[GlcNAc(b1-2)Man(a1-3)]Man(b1-4)GlcNAc(b1-4)GlcNAc
# In short: as §1
# [24] = target: Neu5Ac(a2-6)Gal(b1-4)GlcNAc(b1-3)Gal(b1-4)GlcNAc(b1-3)Gal(b1-4)GlcNAc(b1-2)Man(a1-3)[Neu5Ac(a2-6)Gal(b1-4)GlcNAc(b1-3)Gal(b1-4)GlcNAc(b1-3)Gal(b1-4)GlcNAc(b1-2)Man(a1-6)]GalNAc
# In short: as §1
# [25] = target: Neu5Ac(a2-6)Gal(b1-4)GlcNAc(b1-6)[Gal(b1-3)]GalNAc
# In short: as §1
# [26] = target: Neu5Ac(a2-8)Neu5Ac(a2-3)Gal(b1-3)GalNAc(b1-4)[Neu5Ac(a2-8)Neu5Ac(a2-3)]Gal(b1-4)Glc
# In short: as §1
# [27] = target: Neu5Ac(a2-8)Neu5Ac(a2-3)[Gal(b1-3)GalNAc(b1-4)]Gal(b1-4)Glc
# In short: as §1
# [28] = target: Neu5Ac(b2-6)GalNAc
# In short: as §1
# [29] = target: Neu5Gc(a2-8)Neu5Gc(a2-6)Gal(b1-4)GlcNAc
# In short: as §1
binder,measurement,setting,value
B1,glycan array binding signal (z-score),[1],0.008
same,glycan array binding signal (z-score),[2],-0.207
same,glycan array binding signal (z-score),[3],1.38
same,glycan array binding signal (z-score),[4],1.99
same,glycan array binding signal (z-score),[5],-0.238
same,glycan array binding signal (z-score),[6],0.004
same,glycan array binding signal (z-score),[7],-0.119
same,glycan array binding signal (z-score),[8],-0.296
same,glycan array binding signal (z-score),[9],1.29
same,glycan array binding signal (z-score),[10],-0.117
same,glycan array binding signal (z-score),[11],-0.279
same,glycan array binding signal (z-score),[12],0.041
same,glycan array binding signal (z-score),[13],-0.459
same,glycan array binding signal (z-score),[14],-0.268
same,glycan array binding signal (z-score),[15],-0.191
same,glycan array binding signal (z-score),[16],1.16
same,glycan array binding signal (z-score),[17],-0.107
same,glycan array binding signal (z-score),[18],0.504
same,glycan array binding signal (z-score),[19],0.96
same,glycan array binding signal (z-score),[20],-0.135
same,glycan array binding signal (z-score),[21],0.943
same,glycan array binding signal (z-score),[22],0.115
same,glycan array binding signal (z-score),[23],-0.065
same,glycan array binding signal (z-score),[24],1.34
same,glycan array binding signal (z-score),[25],-0.022
same,glycan array binding signal (z-score),[26],1.36
same,glycan array binding signal (z-score),[27],-0.095
same,glycan array binding signal (z-score),[28],-0.348
same,glycan array binding signal (z-score),[29],-0.611
